The values below come from PubChem BioAssay (Tox21).

Each structure is given as a SMILES string. Records with an inconclusive call do not appear. A call without a number means that no potency is given here. Activity calls are given as the source filed them. Unless noted, the call rests on the fitted dose curve; in most records, active means well fitted cell-killing curve with a large enough effect in the repeat runs; inconclusive means weak or mixed curves, or effect the other way; inactive means flat fitted curve, though single readings scatter.

Sequence of Androgen receptor (Homo sapiens) (P10275 whole entry, looked up): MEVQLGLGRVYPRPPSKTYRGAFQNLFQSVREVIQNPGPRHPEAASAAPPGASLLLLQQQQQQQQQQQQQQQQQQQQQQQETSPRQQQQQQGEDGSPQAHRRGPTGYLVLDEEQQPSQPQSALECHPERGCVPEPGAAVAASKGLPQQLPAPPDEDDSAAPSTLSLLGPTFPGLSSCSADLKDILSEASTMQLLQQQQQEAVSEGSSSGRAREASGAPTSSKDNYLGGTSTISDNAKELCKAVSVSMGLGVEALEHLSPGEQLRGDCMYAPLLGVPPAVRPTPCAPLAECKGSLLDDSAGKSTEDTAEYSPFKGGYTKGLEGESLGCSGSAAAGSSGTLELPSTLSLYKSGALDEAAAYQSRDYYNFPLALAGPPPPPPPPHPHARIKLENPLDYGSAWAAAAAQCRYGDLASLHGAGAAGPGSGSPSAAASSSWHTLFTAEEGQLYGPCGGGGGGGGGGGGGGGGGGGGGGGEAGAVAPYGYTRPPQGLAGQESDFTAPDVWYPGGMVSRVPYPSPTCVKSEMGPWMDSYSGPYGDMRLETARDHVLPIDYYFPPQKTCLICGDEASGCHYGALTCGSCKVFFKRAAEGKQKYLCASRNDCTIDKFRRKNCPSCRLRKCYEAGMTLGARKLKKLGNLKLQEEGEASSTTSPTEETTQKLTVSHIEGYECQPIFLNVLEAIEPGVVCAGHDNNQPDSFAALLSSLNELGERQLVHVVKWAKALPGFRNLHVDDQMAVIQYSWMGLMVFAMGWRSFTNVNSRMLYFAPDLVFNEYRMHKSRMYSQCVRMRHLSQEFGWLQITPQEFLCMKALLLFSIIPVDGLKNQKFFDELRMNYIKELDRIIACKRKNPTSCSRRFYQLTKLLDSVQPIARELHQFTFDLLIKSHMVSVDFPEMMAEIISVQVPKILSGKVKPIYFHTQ

Test system in one experiment: not listed separately
Briefly: qHTS assay to identify small molecule agonists of the estrogen receptor beta (ER-beta) signaling pathway - cell viability counter screen (AID 1259380). Further: nearly all actives have a fitted effect of over 30% in size. The conditions noted are these: ER-beta-bla HEK293T viability, CellTiter-Glo luminescence, 16 h; series mostly up to 92.4 µM. In outline:
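Cells used were ER-beta-UAS-bla HEK293T in medium with 2% charcoal-stripped FBS. They were treated for 16 hr at 37C. Viability came from CellTiter-Glo luminescence.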
For the compound `C[C@H](CN1CCOCC1)C(C(=O)N1CCCC1)(c1ccccc1)c1ccccc1`, the Potency result is “inactive”. Take `COC[C@@H](NC(C)=O)C(=O)NCc1ccccc1`: the Potency result was “inactive”.

Take `CC[C@@H](CO)NC(=O)[C@@H]1C=C2c3cccc4[nH]cc(c34)C[C@H]2N(C)C1`: the Potency result is “inactive”.

Turning to `CC[C@@H](CO)NC(=O)[C@@H]1C=C2c3cccc4c3c(cn4C)C[C@H]2N(C)C1`, the Potency entry is “inactive”. For the compound `Cc1ccc2cc(C)ccc2c1`, the Potency result is “inactive”. `O=C(Cl)OCc1ccccc1`: the Potency result was “inactive”. In the case of `CCN[C@@H](C)Cc1ccccc1`, the Potency entry is “inactive”. On the same count and under the same terms, with `CCOC1Oc2ccc(OS(C)(=O)=O)cc2C1(C)C` (stereo not given) the entry was “inactive”; with `Clc1nc(Cl)nc(Nc2ccccc2Cl)n1`, “inactive”; with `CC(Cc1ccccc1)NCCCCl` (stereo not given), “inactive”.

On to `Clc1cc2c(cc1Cl)Oc1cc(Cl)c(Cl)cc1O2`, for which the activity change, negative = cytotoxicity was 2.45% [at 0.349 µM] (inactive). As to `CCNc1nc(Cl)nc(NC(C)(C)C)n1`, the Potency result is “inactive”. Consider `CC(C)(C1CCC(O)CC1)C1CCC(O)CC1` (stereo not given), for which the Potency result was “inactive”.

As for `C=CCc1cc(OC)c2c(c1)OCO2`, the Potency result was “inactive”. `CC(C)N(Cc1ccccc1)C(=O)C(C)(C)C`: the Potency result is “inactive”. Regarding `Cc1cc(OC(=O)N(C)C)nn1C(=O)N(C)C`, the Potency entry is “inactive”. Regarding `CCC1(c2ccccc2)CCC(=O)NC1=O` (stereo not given), the Potency result is “inactive”.

As to `CN(C)C(=O)Oc1cc(OC(=O)N(C)C)cc(C(O)CNC(C)(C)C)c1` (stereo not given), the Potency result was “inactive”. With `N[C@@H]1C[C@H]1c1ccccc1`, the Potency entry was “inactive”. On to `O=C/C=C/c1ccco1`, for which the Potency result is “inactive”. For the compound `OP(O)c1ccccc1`, the Potency result was “inactive”. With `CCC(C)(C#N)N=NC(C)(C#N)CC` (stereo not given), the Potency entry was “inactive”. For `OCC(Cl)CCl` (stereo not given), the Potency result is “inactive”.

On to `O=C(Cl)C(Cl)(Cl)Cl`, for which the Potency entry is “inactive”. `N#CN`: the Potency entry is “inactive”. Still for that read-out and setting: next, `COc1ccc(C=O)cc1O`: “inactive”. As for `O=C(NC(O)C(Cl)(Cl)Cl)NC(O)C(Cl)(Cl)Cl` (stereo not given), the Potency result was “inactive”. Consider `CCC(CC)(CNC(=O)CCCO)c1cccc(OC)c1`, for which the Potency entry is “inactive”. With `CN(C)CCc1c[nH]c2cccc(OP(=O)(O)O)c12`, the Potency result was “inactive”. Consider `BrCC1CO1` (stereo not given), for which the Potency result is “inactive”.

For `C[N+]1(C)CCCCC1`, the Potency entry is “inactive”. For the compound `CCN(CC)C1CCCCC1`, the Potency result was “inactive”. In the case of `CCCOC(=O)c1cncn1C(C)c1ccccc1` (stereo not given), the Potency result was “inactive”. `C=CC(=O)OCCN(C)C`: the Potency entry is “inactive”. In the case of `C#CC(C)(C)O`, the Potency entry is “inactive”.

The next experiment concerns the target Androgen receptor (Homo sapiens) (UniProt P10275). Briefly: qHTS assay to identify small molecule agonists of the androgen receptor (AR) signaling pathway in the presence of an antagonist (AID 1259381; calls by dose curve; further: nearly all actives have a fitted effect of over 15% in size). The note with it: MDA-kb2 MMTV-luciferase, AR agonist + nilutamide, 16 h; series mostly up to 92.4 µM. Put shortly:
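Using human MDA-kb2 cells with an MMTV promoter–luciferase construct (AR and GR response elements), agonist activity is scored under 3.0uM nilutamide (final) co-treatment; 16hr incubation, 37C, luminescence readout via ONE-Glo.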
`C[C@H](CN1CCOCC1)C(C(=O)N1CCCC1)(c1ccccc1)c1ccccc1`: the Potency result is “inactive”. On to `COC[C@@H](NC(C)=O)C(=O)NCc1ccccc1`, for which the Potency result was “inactive”.

Take `CC[C@@H](CO)NC(=O)[C@@H]1C=C2c3cccc4[nH]cc(c34)C[C@H]2N(C)C1`: the Potency result is “inactive”.

As for `CCN[C@@H](C)Cc1ccccc1`, the Potency entry was “inactive”.

On to `CCOC1Oc2ccc(OS(C)(=O)=O)cc2C1(C)C` (stereo not given), for which the Potency result was “inactive”. On the same count and under the same terms, with `CC(Cc1ccccc1)NCCCCl` (stereo not given) the entry was “inactive”. For the compound `Clc1cc2c(cc1Cl)Oc1cc(Cl)c(Cl)cc1O2`, the activation is 3.07% [at 0.349 µM] (inactive).

`CCNc1nc(Cl)nc(NC(C)(C)C)n1`: the Potency result was “inactive”.

For `CC(C)N(Cc1ccccc1)C(=O)C(C)(C)C`, the Potency result is “inactive”. As for `CCC1(c2ccccc2)CCC(=O)NC1=O` (stereo not given), the Potency entry was “inactive”. The same measure, in the same setting: with `CN(C)C(=O)Oc1cc(OC(=O)N(C)C)cc(C(O)CNC(C)(C)C)c1` (stereo not given) the entry was “inactive”; with `N[C@@H]1C[C@H]1c1ccccc1`, “inactive”. In the case of `O=C/C=C/c1ccco1`, the Potency entry is “inactive”. For `OP(O)c1ccccc1`, the Potency entry is “inactive”.

For the compound `CCC(C)(C#N)N=NC(C)(C#N)CC` (stereo not given), the Potency result was “inactive”. Still for that read-out and setting: next, `COc1ccc(C=O)cc1O`: “inactive”.

Take `CCC(CC)(CNC(=O)CCCO)c1cccc(OC)c1`: the Potency result was “inactive”. Turning to `C[N+]1(C)CCCCC1`, the Potency result was “inactive”.

On to `CCN(CC)C1CCCCC1`, for which the Potency result was “inactive”. As for `CCCOC(=O)c1cncn1C(C)c1ccccc1` (stereo not given), the Potency entry is “inactive”.
